{
  "source": "PubChem BioAssay (NCI)",
  "note": "About 79,000 compounds went through this panel and 15% of them were active in at least one assay; those are over-represented in the sample as a whole. Values without a mark were called inactive. The source made the active and inactive calls. No stated cut-off is given here; in the data, active means growth inhibition above about 70%; inactive means the rest.",
  "data": [
    {"assay": "NCI Yeast Anticancer Drug Screen. Data for the mlh1 rad18 strain (AID 175)", "settings": "S. cerevisiae mlh1 rad18 strain growth inhibition; at 50.0 µM; hits give high values", "procedure,_shortened": "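Compound-treated yeast growth, normalised to vehicle controls. Strain bears defined DNA repair mutations.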", "values": [
      {"smiles": "COC1C2CCC1C(N=O)C2Br", "note": "(stereo not given)", "growth inhibition": "-14.7%"},
      {"smiles": "CC(CO)(NC(=O)c1ccccc1)C(=O)O", "note": "(stereo not given)", "growth inhibition": "23.4%"},
      {"smiles": "COc1cc(-c2c(C)c(C)nc(OC)c2C#N)cc(OC)c1OC", "growth inhibition": "-17.9%"},
      {"smiles": "NC(Cc1ccc(B(O)O)cc1)C(=O)O", "note": "(stereo not given)", "growth inhibition": "-4.05%"},
      {"smiles": "COc1cc2c(cc1OC)C1=Cc3cc(OC)c(OC)cc3C(C)N1C=C2", "note": "(stereo not given)", "growth inhibition": "-16.7%"},
      {"smiles": "CC(=O)N(CN1C(=O)CCC1C(=O)O)c1cccc(O)c1", "note": "(stereo not given)", "growth inhibition": "-66.7%"},
      {"smiles": "CC1SCCNC1=O", "note": "(stereo not given)", "growth inhibition": "-16.9%"},
      {"smiles": "O=C1OCC/C1=C\\c1cccc2ccccc12", "growth inhibition": "6.35%"},
      {"smiles": "COc1ccc(CSc2n[nH]c(=O)[nH]c2=S)cc1", "growth inhibition": "38.4%"},
      {"smiles": "O=C(Nc1ccccc1)Oc1ccc(Cl)cc1Cc1ccccc1", "growth inhibition": "99.8% (active)"},
      {"smiles": "ClC1(Cl)CC1c1ccccc1", "note": "(stereo not given)", "growth inhibition": "14.7%"},
      {"smiles": "CC(C)(C)c1cc2c(O)c(c1)Cc1cc(C(C)(C)C)cc(c1O)Cc1cc(C(C)(C)C)cc(c1O)Cc1cc(C(C)(C)C)cc(c1O)Cc1cc(C(C)(C)C)cc(c1O)Cc1cc(C(C)(C)C)cc(c1O)Cc1cc(C(C)(C)C)cc(c1O)Cc1cc(C(C)(C)C)cc(c1O)C2", "growth inhibition": "-15.1%"},
      {"smiles": "Cc1cc2c(C)[nH]nc2c(C(=O)O)c1C", "growth inhibition": "19.4%"},
      {"smiles": "NC(=O)CCn1ccc2ccccc21", "growth inhibition": "-0.85%"},
      {"smiles": "CSC(=S)n1nc(-c2cccs2)c(N=Nc2ccc([N+](=O)[O-])cc2)c1C(F)(F)F", "growth inhibition": "0.85%"},
      {"smiles": "C[C@]12CC[C@@H]3c4cc(C=O)c(OCc5ccccc5)cc4CC[C@H]3[C@@H]1CCC2OCc1ccccc1", "note": "(stereo not given in full)", "growth inhibition": "-0.95%"},
      {"smiles": "C[C@H](CCc1nc(C#N)c(N)o1)[C@H]1CC[C@H]2[C@@H]3[C@@H](O)CC4C[C@@H](O)CC[C@]4(C)[C@H]3C[C@@H](O)[C@]12C", "note": "(stereo not given in full)", "growth inhibition": "-2.85%"},
      {"smiles": "CC(N)c1ccc2ccccc2c1O", "note": "(stereo not given)", "growth inhibition": "8.05%"},
      {"smiles": "O=C=Nc1ccc([N+](=O)[O-])cc1", "growth inhibition": "-8.75%"},
      {"smiles": "O=C(O)/C(=C/c1ccccc1[N+](=O)[O-])c1cccs1", "growth inhibition": "8.9%"},
      {"smiles": "O=C(O)c1ccc(/C=N\\N(CCO)C2=NCCN2)cc1", "growth inhibition": "6.4%"},
      {"smiles": "O=C(OCCCCCCCCOC(=O)c1cccc([N+](=O)[O-])c1)c1cccc([N+](=O)[O-])c1", "growth inhibition": "4.85%"},
      {"smiles": "CCCCCCCC/C=C\\CCCCCCCC(=O)NCCN(CCN)C(=O)CCCCCCC/C=C\\CCCCCCCC", "growth inhibition": "-23.8%"},
      {"smiles": "CC1/C(=N/O)CC(c2ccccc2)N(N=O)C1c1ccccc1", "note": "(stereo not given)", "growth inhibition": "46%"},
      {"smiles": "O=c1[nH]cc(COCC(O)CO)c(=O)[nH]1", "note": "(stereo not given)", "growth inhibition": "-23.7%"},
      {"smiles": "OC(COc1ccc(Cl)cc1Cl)CN1CCCC1", "note": "(stereo not given)", "growth inhibition": "18.1%"},
      {"smiles": "OC(CCCCCCCCC(O)CN1CCCCC1)CN1CCCCC1", "note": "(stereo not given)", "growth inhibition": "15.1%"},
      {"smiles": "Cc1ccc(S(=O)(=O)NC(CC(C)C)C(=O)O)cc1", "note": "(stereo not given)", "growth inhibition": "0.45%"},
      {"smiles": "CC(=O)OCOC(=O)CN(CC(=O)OCOC(C)=O)Cc1cc2c(cc1OC(C)=O)Oc1cc(OC(C)=O)c(CN(CC(=O)OCOC(C)=O)CC(=O)OCOC(C)=O)cc1C21OC(=O)c2ccccc21", "growth inhibition": "35.1%"},
      {"smiles": "OCC1CC(c2ccccc2)=NO1", "note": "(stereo not given)", "growth inhibition": "-17.6%"},
      {"smiles": "Cn1c(N)cc(=O)n(C)c1=O", "growth inhibition": "27%"},
      {"smiles": "CC(=O)Oc1cc(N(C)C)ccc1SC(Cl)(Cl)Cl", "growth inhibition": "-25.6%"},
      {"smiles": "O=[N+]([O-])c1ccc(CCCCCc2ccccc2)cc1", "growth inhibition": "-21.4%"},
      {"smiles": "O=C(O)C1CC2(CCC1c1ccccc1)SCCS2", "note": "(stereo not given)", "growth inhibition": "-9.85%"},
      {"smiles": "O=[N+]([O-])c1ccc(C2=NN(c3ccccc3)C(c3ccccc3)C2)cc1", "note": "(stereo not given)", "growth inhibition": "4%"},
      {"smiles": "COc1cc(C2CC(C)=C(C)CC2C(=O)O)cc(OC)c1OC", "note": "(stereo not given)", "growth inhibition": "19.8%"},
      {"smiles": "O=C(/C=C/c1c[nH]c2ccccc12)c1ccccc1[N+](=O)[O-]", "growth inhibition": "-7%"},
      {"smiles": "Cc1ccccc1OCC(O)CO", "note": "(stereo not given)", "growth inhibition": "-13.6%"},
      {"smiles": "Cc1ccc(/C=N/NS(=O)(=O)c2ccccc2)cc1", "growth inhibition": "24.9%"},
      {"smiles": "N#CC1(c2ccccc2)OC1(C#N)c1ccccc1", "note": "(stereo not given)", "growth inhibition": "-7.6%"}
    ]}
  ]
}
